Data from PubChem BioAssay AID1159580 (chemical genetic matrix, 2015).
Among all 5,500 compounds or so, about 2,000 (36%) were called active. Another 18% or so got no clear call; they are omitted. No stated cut-off is given here; in the data, active means normalized growth mostly below about 0.91 (no sharp cut-off); inconclusive means no clear call, values can overlap the other calls; inactive means mostly above about 0.92. The list shows a part of the results.

Assay: chemical genetic growth profiling, strain panel (AID 1159580);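 further: tested at 20 µM; growth read once vehicle control cultures reached saturation at 30 °C; 1 = growth at the plate median or of vehicle wells; lower values mean less growth of the strain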
Settings: S. cerevisiae deletion strains, growth OD

Measured: normalized growth

CC(C)(C)c1ccc(C(=O)Nc2ccc(C(F)(F)F)cc2)s1
active: locus YHR030C, strain SLT2, hits give low values 0.821
inactive: locus YAR019C, strain CDC15, hits give low values 0.985 | locus YBL105C, strain PKC1, hits give low values 0.991 | locus YBR135W, strain CKS1, hits give low values 0.994 | locus YBR136W, strain MEC1, hits give low values 0.972 | locus YBR160W, strain CDC28, hits give low values 0.984 | locus YDL017W, strain CDC7, hits give low values 0.997 | locus YDL028C, strain MPS1, hits give low values 0.967 | locus YDL101C, strain DUN1, hits give low values 1.01 | locus YDL108W, strain KIN28, hits give low values 0.972 | locus YDL132W, strain cdc53, hits give low values 0.988 | locus YDL214C, strain PRR2, hits give low values 0.952 | locus YDR052C, strain DBF4, hits give low values 0.996 | locus YDR054C, strain cdc34, hits give low values 0.989 | locus YDR226W, strain ADK1, hits give low values 0.976 | locus YDR477W, strain SNF1, hits give low values 0.952 | locus YER123W, strain YCK3, hits give low values 0.968 | locus YER133W, strain GLC7, hits give low values 0.977 | locus YFL009W, strain cdc4, hits give low values 0.976 | locus YFL029C, strain CAK1, hits give low values 0.987 | locus YFR003C, strain YPI1, hits give low values 0.999 | locus YFR019W, strain FAB1, hits give low values 0.972 | locus YFR028C, strain CDC14, hits give low values 0.985 | locus YGR040W, strain KSS1, hits give low values 0.954 | locus YGR052W, strain FMP48, hits give low values 1 | locus YGR092W, strain DBF2, hits give low values 0.966 | locus YHR079C, strain IRE1, hits give low values 0.963 | locus YHR082C, strain KSP1, hits give low values 0.991 | locus YHR205W, strain SCH9, hits give low values 0.92 | locus YIL147C, strain SLN1, hits give low values 0.989 | locus YJL095W, strain BCK1, hits give low values 0.957 | locus YJL128C, strain PBS2, hits give low values 0.943 | locus YJL157C, strain FAR1, hits give low values 0.976 | locus YJR016C, strain ILV3, hits give low values 0.996 | locus YJR066W, strain TOR1 (second series), hits give low values 0.967 | locus YJR066W, strain TOR1, hits give low values 0.929 | locus YKL048C, strain ELM1, hits give low values 0.988 | locus YKL067W, strain YNK1, hits give low values 0.944 | locus YKL101W, strain HSL1, hits give low values 0.935 | locus YKL193C, strain SDS22, hits give low values 0.986 | locus YKL203C, strain TOR2, hits give low values 1.05 | locus YLR113W, strain HOG1, hits give low values 0.863 | locus YLR133W, strain CKI1, hits give low values 0.971 | locus YLR403W, strain SFP1, hits give low values 0.974 | locus YML070W, strain DAK1, hits give low values 0.944 | locus YMR001C, strain CDC5, hits give low values 0.995 | locus YMR205C, strain PFK2 (second series), hits give low values 0.975 | locus YMR277W, strain FCP1, hits give low values 0.966 | locus YNL006W, strain LST8, hits give low values 0.981 | locus YNL020C, strain ARK1, hits give low values 0.973 | locus YNL161W, strain CBK1, hits give low values 0.985 | locus YNL183C, strain NPR1, hits give low values 1.01 | locus YNL207W, strain RIO2, hits give low values 0.991 | locus YNL222W, strain SSU72, hits give low values 0.988 | locus YNL307C, strain MCK1 (second series), hits give low values 0.99 | locus YOL078W, strain AVO1, hits give low values 0.989 | locus YOL136C, strain PFK27, hits give low values 0.939 | locus YOR061W, strain CKA2, hits give low values 1 | locus YOR119C, strain RIO1, hits give low values 0.993 | locus YOR231W, strain MKK1, hits give low values 0.925 | locus YOR329C, strain SCD5, hits give low values 0.999 | locus YPL031C, strain PHO85, hits give low values 0.977 | locus YPL153C, strain RAD53, hits give low values 0.951 | locus YPL204W, strain HRR25, hits give low values 0.951 | locus YPL209C, strain IPL1, hits give low values 0.991 | locus YPL256C, strain CLN2, hits give low values 0.899 | locus YPR025C, strain CCL1, hits give low values 1 | locus YPR106W, strain ISR1, hits give low values 0.98 | locus YPR111W, strain DBF20, hits give low values 0.955 | strain NNK1, hits give low values 0.98 | strain TSCII, hits give low values 0.983
